In all, about 2,700 sequences were measured (“arbitrary fluorescence units”: median about 4,100, highest 2% from about 54,000 on). For the sample, the highest values were picked, then their nearest neighbours and some sequences at random.

The experiment concerns the target T1, ETS1 (UniProt P14921).
T1 sequence: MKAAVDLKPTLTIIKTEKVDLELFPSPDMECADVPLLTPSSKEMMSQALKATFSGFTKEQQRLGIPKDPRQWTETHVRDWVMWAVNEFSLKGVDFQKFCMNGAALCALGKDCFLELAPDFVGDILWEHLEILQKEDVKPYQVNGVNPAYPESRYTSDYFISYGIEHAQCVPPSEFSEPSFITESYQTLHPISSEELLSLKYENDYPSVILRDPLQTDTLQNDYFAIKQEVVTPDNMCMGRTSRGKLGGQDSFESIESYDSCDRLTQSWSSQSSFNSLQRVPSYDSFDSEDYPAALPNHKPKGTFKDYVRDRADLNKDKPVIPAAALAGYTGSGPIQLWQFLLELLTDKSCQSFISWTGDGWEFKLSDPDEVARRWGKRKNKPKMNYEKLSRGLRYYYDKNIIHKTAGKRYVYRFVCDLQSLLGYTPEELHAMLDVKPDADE
In words: ETS1 binding intensity (PBM fluorescence) (arbitrary fluorescence units); higher = stronger binding. The conditions noted are these: ETS1 concentration 10 nM. As to the method: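 gcPBM on wild-type 36-bp genomic probes with two neighbouring ETS1 sites (4-24 bp apart). Recombinant human ETS1 (10 nM) was detected with anti-ETS1 antibody fluorescence. Values are medians over 3 replicate spots. The probes sit in constant array flanks that are not printed.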
TAGTCCTGAAACTTCCTCTGCTTCCTCCTCCTGCCC yielded an ETS1 binding intensity of 2700.
Sequence ACTTGACATTTCCTGCCTCCTGTTTCCTCATCACTC registered an ETS1 binding intensity of 22500.
GCACCCGGAAGCCGCTTGCGGGCTCCCGGAAGCGGC had an ETS1 binding intensity of 8720.
As to CAACGGCAGCTTCCTGCGGCGCCGGAAACGCTTCAA, the ETS1 binding intensity was 12100.
Under GCTTGGCAGTCAGGAAGGACTTCCTGTTTCTGCTTC stands 14400; under GATGACCTGCCATTTCCCCAGGAAAGCTGAGACCCC, 201.
In the case of GGTTGGTGATTGGCAGGATCCTGGTATCCGCTAACA it was 278; in that of CGGCCTCTTCCGCGAGCCCGCGCGCCGGAAGTGGAA, 5440.
In the case of CGTCACTTCCGGCGCCGCGTGAGGCCTTCCGGTGCC it was 73900; in that of TGCGGGGCGGAAGCCGGGGCGTGACTTCCGGCGCCG, 11600.
Consider GGGCACTTCCGGGGCCGGCGCCCAGAGTTCCGGGAG, for which the ETS1 binding intensity came to 46800.
In the case of GAGCGGAAGTGGAAAAGACTAACTTCCGGCCTCGGG it was 30600; in that of AGAAGCACACAAGGAAGTGTTTCCGGGACAGAGGGT, 9030; in that of AGCCTTTGTATTTCCTTTCAGAGGAAACCCCAATGC, 5570.
On to TTACACTACTTCCGCCGCCTCACTTCCGGTGACGCG, for which the ETS1 binding intensity worked out at 34100.
On to AGCATCTGCTGGGGGAAACGGAAGCAGCCCAGATGG, for which the ETS1 binding intensity is 774.
Turning to AGCAACTTCCGGTGCGCTTAGCGTTACTTCCGGCGC, the ETS1 binding intensity is 116000.
TGGGGTTTCCTGGGGTGTTCTGTCTACATCCTGAGA had an ETS1 binding intensity of 5150.
The sequence GGAGCACTTCCGCTGGACGCACGCACTTCCGGCCCC yielded an ETS1 binding intensity of 50800.
In the case of GGTGTTCCGGACCCGCGCGGTGCGGGGAGGAAGGCC, the ETS1 binding intensity amounted to 1700.
With CGGGGCTCCCGGAAGCCGCCCCTTCCGCCAGCTTGC, the ETS1 binding intensity is 4520.
Consider GCGCCTGATTCACTTCCCTCTTCCGCTCTGAGGCGT, for which the ETS1 binding intensity came out at 4680.
In the case of TGAAACAGGAAGTCAGCTTCACAGCAGGAAGCAGAC it was 16400; in that of TATCTCCTTCCTGTGTAGCATTGACTTTCCTGTCAG, 14100; in that of CCCGGTAGCCGCCGGAAAACTTCCGCCGAGACCGGA, 4420.
Under CCTGGCCGGAAACTGAGCCGTTCACTTCCGCCACCA stands 14000; under ACAACTTCCGGCTGTAAAGATGGCGGCTTCCTAGTG, 96400; under TCGGGCCCTGGCTTCCGTCACTTCCGCCCGTGCCTG, 14700.
Under GTAACAGGAAGAAAATAATTTACCACATCCTTTATT stands 975.
Consider TCCACTCTGCGGAAGCCACGTTCATCCTGCCCTGCC, for which the ETS1 binding intensity came to 586.
In the case of CGGCGTCAGCGGAACGGGCGGCTTCCGGCCGCGGCG it was 8120.
In the case of TTATTCTGTTTCCGGCAGTTTTACTTCCGTTTGTTT, the ETS1 binding intensity stood at 15900.
In turn, ACCCGGAAGCGCTTCACCCAGCCTGAGCGGAAGAAC registered an ETS1 binding intensity of 5640.
TGCAAAGCATCCTGGGTGCCAGGCTTCCTGGGGCTT: the ETS1 binding intensity is 1890.
CGGACCGGAAGTTGGGGTGACGCAATTTCCGGCGCG: the ETS1 binding intensity came out at 54200.
For GCTCCACCTTCCGGCCCATGGACACGGATGCCGAGG, the ETS1 binding intensity was determined as 16100.
CGCCCCTGGGGCTTCCGCGGCGGAAGCCTAGCGTCC showed an ETS1 binding intensity of 824.
Consider GAGGGTAACTTCCTGTTTCTGCCTTCCGGGTTTGAG, for which the ETS1 binding intensity was 47100.
Consider CAATTGAGGAAACAGGACCAAAGACAGGAAATGGCT, for which the ETS1 binding intensity came out at 2860.
Regarding AGTCTAGTTGCCAGGAAACAGGATGTGGGAGGGACA, the ETS1 binding intensity was found to be 3800.
For the sequence CAACTTGTCGGAGCGGAACTTCCGGCGTCCTCCCTG, the ETS1 binding intensity stood at 22800.
Sequence CTTCCCTGGTAACATCCGGCATCCTGGGGCTGCCAA yielded an ETS1 binding intensity of 18800.
Under GCGCCGGAAGCAGAGACGCGTTTCGGGAGGAAGGTG stands 3580; under GGACCGGAAGTGCCTCCTGCGGAGGCAGGAAGTCCC, 58700; under AGATCGCTGGCTTCCTGTGTTTTTCCTGGACTCAGG, 14800.
In the case of CAGCTAGGCTTCCTTCTCCTCCCTTCCTGTGCCTCC it was 1100; in that of ACATAAGACATGAGGATGTCTTCCTGACTTGCGTCC, 208.
Under CTGATAGGGGAAGTGGGAGTTGACAGGATGGTTTAA stands 424; under GCGGTTACTTCCGGTCACTTTCGCCGGAACCTGACT, 86200.
Consider TTCTTGGCCACATCCGTCTCCCGGAACTGCTCCTTC, for which the ETS1 binding intensity was found to be 8980.
Sequence TCCTCTTTCCGTTGTGAGCACCCTGCATCCTGGTGG had an ETS1 binding intensity of 3800.
In the case of TGGGGTCTTCCGGTTGGACCCCTGCTTCCGCTGATT it was 24400.
With AGCATTCCACTTCCTGTCTTGATTCCTGTATTAGAG, the ETS1 binding intensity came out at 62700.
In turn, CGTGAGCGGAAGCGGCGCCATTCGTCTTCCGAGCGC gave an ETS1 binding intensity of 6670.
ACGTCACTTCCGGCGCCGGGGCTCACTTCCTGGTGC returned an ETS1 binding intensity of 87500.
GGGGCCGGAAGCTTTCGGATAACAACTTCCGCTCGG registered an ETS1 binding intensity of 20100.
With ACAACCTTTAAACTTCCGGTTTCCTCTGTGCGAGGT, the ETS1 binding intensity turned out to be 56700.
Turning to CTCTTGGCAACATCCGGTCACATCCCCTCCGCTATT, the ETS1 binding intensity was found to be 60900.
The sequence GAGCACGACTTCCGGCCTGAAAAGGAAGTCTCCTCC returned an ETS1 binding intensity of 89000.
Under CTGGGCCCTTCCTGCCAGGTTGCACTTCCTGATAGC stands 8540.

The record behind these values is the supplement of paper PMC10681739.
